Data taken from PubChem BioAssay AID1159580 (chemical genetic matrix, 2015).
The campaign covered roughly 5,500 compounds. About 2,000 (36%) were called active. Another 18% or so got no clear call; they are omitted. Rule as the data show it: active = normalized growth mostly below about 0.91 (no sharp cut-off); inconclusive = no clear call, values can overlap the other calls; inactive = mostly above about 0.92. This is one part of the list.

Experiment: chemical genetic growth profiling, strain panel (AID 1159580);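 also: tested at 20 µM; growth read once vehicle control cultures reached saturation at 30 °C; 1 = growth at the plate median or of vehicle wells; lower values mean less growth of the strain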
Conditions: growth OD

Measured: normalized growth

OC[C@@H](O)[C@@H](O[C@@H]1O[C@H](CO)[C@@H](O)[C@H](O)[C@H]1O)[C@H](O)[C@@H](O)CO
inactive: S. cerevisiae deletion strains, locus YJR075W, strain HOC1, stronger effect = lower value 1.01 | S. cerevisiae deletion strains, locus YKL009W, strain mrt4, stronger effect = lower value 1.02 | S. cerevisiae deletion strains, locus YKL068W, stronger effect = lower value 0.999 | S. cerevisiae deletion strains, locus YKL085W, strain MDH1 (second series), stronger effect = lower value 0.998 | S. cerevisiae deletion strains, locus YKL085W, strain MDH1, stronger effect = lower value 0.998 | S. cerevisiae deletion strains, locus YKL160W, strain elf1, stronger effect = lower value 1.02 | S. cerevisiae deletion strains, locus YKL190W, strain CNB1, stronger effect = lower value 1 | S. cerevisiae deletion strains, locus YKR001C, strain vps1, stronger effect = lower value 1.02 | S. cerevisiae deletion strains, locus YKR026C, strain gcn3, stronger effect = lower value 0.991 | S. cerevisiae deletion strains, locus YKR091W, strain srl3, stronger effect = lower value 0.996 | S. cerevisiae deletion strains, locus YLL001W, strain dnm1, stronger effect = lower value 1.01 | S. cerevisiae deletion strains, locus YLL026W, stronger effect = lower value 0.994 | S. cerevisiae deletion strains, locus YLL041C, strain sdh2, stronger effect = lower value 0.989 | S. cerevisiae deletion strains, locus YLR027C, strain aat2, stronger effect = lower value 0.997 | S. cerevisiae deletion strains, locus YLR039C, strain RIC1, stronger effect = lower value 1.06 | S. cerevisiae deletion strains, locus YLR058C, strain SHM2, stronger effect = lower value 1.01 | S. cerevisiae deletion strains, locus YLR102C, strain apc9, stronger effect = lower value 1.01 | S. cerevisiae deletion strains, locus YLR113W, strain HOG1, stronger effect = lower value 0.99 | S. cerevisiae deletion strains, locus YLR221C, strain rsa3, stronger effect = lower value 1.04 | S. cerevisiae deletion strains, locus YLR258W, strain gsy2, stronger effect = lower value 1 | S. cerevisiae deletion strains, locus YLR262C, strain YPT6 (second series), stronger effect = lower value 1.01 | S. cerevisiae deletion strains, locus YLR262C, strain YPT6, stronger effect = lower value 1.05 | S. cerevisiae deletion strains, locus YLR268W, strain sec22, stronger effect = lower value 0.999 | S. cerevisiae deletion strains, locus YLR320W, strain mms22, stronger effect = lower value 1.04 | S. cerevisiae deletion strains, locus YLR330W, strain CHS5, stronger effect = lower value 1.01 | S. cerevisiae deletion strains, locus YLR342W, strain FKS1 (second series), stronger effect = lower value 1.12 | S. cerevisiae deletion strains, locus YLR342W, strain FKS1, stronger effect = lower value 0.974 | S. cerevisiae deletion strains, locus YLR357W, strain rsc2, stronger effect = lower value 0.958 | S. cerevisiae deletion strains, locus YLR370C, strain arc18, stronger effect = lower value 0.996 | S. cerevisiae deletion strains, locus YLR371W, strain rom2, stronger effect = lower value 1.01 | S. cerevisiae deletion strains, locus YLR384C, strain iki3, stronger effect = lower value 0.999 | S. cerevisiae deletion strains, locus YLR418C, strain cdc73, stronger effect = lower value 0.974 | S. cerevisiae deletion strains, locus YML016C, strain PPZ1, stronger effect = lower value 1.01 | S. cerevisiae deletion strains, locus YML032C, strain rad52, stronger effect = lower value 1.05 | S. cerevisiae deletion strains, locus YML120C, strain ndi1, stronger effect = lower value 0.985 | S. cerevisiae deletion strains, locus YML124C, strain tub3, stronger effect = lower value 1.01 | S. cerevisiae deletion strains, locus YMR058W, strain fet3, stronger effect = lower value 0.99 | S. cerevisiae deletion strains, locus YMR078C, strain ctf18, stronger effect = lower value 1.02 | S. cerevisiae deletion strains, locus YMR125W, strain sto1, stronger effect = lower value 0.938 | S. cerevisiae deletion strains, locus YMR129W, stronger effect = lower value 0.992 | S. cerevisiae deletion strains, locus YMR205C, strain PFK2, stronger effect = lower value 1.03 | S. cerevisiae deletion strains, locus YMR223W, strain ubp8, stronger effect = lower value 1.06 | S. cerevisiae deletion strains, locus YMR231W, strain pep5, stronger effect = lower value 0.983 | S. cerevisiae deletion strains, locus YMR263W, strain SAP30, stronger effect = lower value 1.02 | S. cerevisiae deletion strains, locus YMR307W, strain GAS1, stronger effect = lower value 1.1 | S. cerevisiae deletion strains, locus YNL067W, strain RPL9B, stronger effect = lower value 0.998 | S. cerevisiae deletion strains, locus YNL071W, strain lat1, stronger effect = lower value 0.986 | S. cerevisiae deletion strains, locus YNL128W, strain TEP1, stronger effect = lower value 0.985 | S. cerevisiae deletion strains, locus YNL153C, strain GIM3, stronger effect = lower value 1 | S. cerevisiae deletion strains, locus YNL183C, strain NPR1, stronger effect = lower value 0.982 | S. cerevisiae deletion strains, locus YNL209W, strain ssb2, stronger effect = lower value 0.999 | S. cerevisiae deletion strains, locus YNL233W, strain BNI4, stronger effect = lower value 1.02 | S. cerevisiae deletion strains, locus YNL248C, strain rpa49, stronger effect = lower value 0.976 | S. cerevisiae deletion strains, locus YNL250W, strain rad50, stronger effect = lower value 1.02 | S. cerevisiae deletion strains, locus YNL271C, strain bni1, stronger effect = lower value 1.03 | S. cerevisiae deletion strains, locus YNL298W, strain CLA4, stronger effect = lower value 1.02 | S. cerevisiae deletion strains, locus YNL307C, strain MCK1, stronger effect = lower value 1.03 | S. cerevisiae deletion strains, locus YNL322C, strain KRE1 (second series), stronger effect = lower value 0.991 | S. cerevisiae deletion strains, locus YNL322C, strain KRE1, stronger effect = lower value 1.01 | S. cerevisiae deletion strains, locus YNR049C, strain mso1, stronger effect = lower value 0.993 | S. cerevisiae deletion strains, locus YNR052C, strain pop2, stronger effect = lower value 1.01 | S. cerevisiae deletion strains, locus YOL006C, strain TOP1, stronger effect = lower value 1.07 | S. cerevisiae deletion strains, locus YOL012C, strain htz1 1.19 | S. cerevisiae deletion strains, locus YOL147C, strain pex11, stronger effect = lower value 1.01 | S. cerevisiae deletion strains, locus YOR001W, strain rrp6, stronger effect = lower value 0.968 | S. cerevisiae deletion strains, locus YOR061W, strain CKA2, stronger effect = lower value 1.02 | S. cerevisiae deletion strains, locus YOR069W, strain VPS5, stronger effect = lower value 1.01 | S. cerevisiae deletion strains, locus YOR070C, strain gyp1, stronger effect = lower value 0.994 | S. cerevisiae deletion strains, locus YOR080W, strain dia2, stronger effect = lower value 0.995 | S. cerevisiae deletion strains, locus YOR083W, strain WHI5, stronger effect = lower value 1.03 | S. cerevisiae deletion strains, locus YOR106W, strain vam3, stronger effect = lower value 0.998 | S. cerevisiae deletion strains, locus YOR136W, strain idh2, stronger effect = lower value 1.02 | S. cerevisiae deletion strains, locus YOR144C, strain elg1, stronger effect = lower value 1 | S. cerevisiae deletion strains, locus YOR184W, strain ser1, stronger effect = lower value 1.08 | S. cerevisiae deletion strains, locus YOR231W, strain MKK1, stronger effect = lower value 1 | S. cerevisiae deletion strains, locus YOR265W, strain rbl2, stronger effect = lower value 1 | S. cerevisiae deletion strains, locus YOR270C, strain vph1, stronger effect = lower value 0.956 | S. cerevisiae deletion strains, locus YOR290C, strain snf2, stronger effect = lower value 1 | S. cerevisiae deletion strains, locus YOR316C, strain cot1, stronger effect = lower value 1.01 | S. cerevisiae deletion strains, locus YPL051W, strain arl3, stronger effect = lower value 1.02 | S. cerevisiae deletion strains, locus YPL055C, strain LGE1, stronger effect = lower value 0.991 | S. cerevisiae deletion strains, locus YPL078C, strain atp4, stronger effect = lower value 1 | S. cerevisiae deletion strains, locus YPL106C, strain sse1, stronger effect = lower value 1.01 | S. cerevisiae deletion strains, locus YPL240C, strain hsp82, stronger effect = lower value 0.997 | S. cerevisiae deletion strains, locus YPL241C, strain CIN2, stronger effect = lower value 1.01 | S. cerevisiae deletion strains, locus YPL256C, strain CLN2, stronger effect = lower value 0.985 | S. cerevisiae deletion strains, locus YPR119W, strain clb2, stronger effect = lower value 1 | S. cerevisiae deletion strains, locus YPR141C, strain kar3, stronger effect = lower value 1.02 | S. cerevisiae deletion strains, locus YPR163C, strain tif3, stronger effect = lower value 1.01 | S. cerevisiae deletion strains, locus YPR167C, strain met16, stronger effect = lower value 1 | S. cerevisiae deletion strains, strain wtn01, stronger effect = lower value 0.992 | S. cerevisiae strains, strain wild type, stronger effect = lower value 1.02
